About 25,000 (6.9%) of roughly 360,000 compounds were called active. Roughly 9% stayed inconclusive and do not appear here. This is one part of a sample in which actives are shown more often than they occur. A number with no mark means an inactive call. The call rests on the fitted dose curve; in most records, active means well fitted inhibition curve with a large enough effect; inconclusive means small, poorly fitted or top-dose-only effect; inactive means flat fitted curve, though single readings scatter.

Luciferin 4-monooxygenase (Photinus pyralis), sequence (P08659 whole entry, looked up): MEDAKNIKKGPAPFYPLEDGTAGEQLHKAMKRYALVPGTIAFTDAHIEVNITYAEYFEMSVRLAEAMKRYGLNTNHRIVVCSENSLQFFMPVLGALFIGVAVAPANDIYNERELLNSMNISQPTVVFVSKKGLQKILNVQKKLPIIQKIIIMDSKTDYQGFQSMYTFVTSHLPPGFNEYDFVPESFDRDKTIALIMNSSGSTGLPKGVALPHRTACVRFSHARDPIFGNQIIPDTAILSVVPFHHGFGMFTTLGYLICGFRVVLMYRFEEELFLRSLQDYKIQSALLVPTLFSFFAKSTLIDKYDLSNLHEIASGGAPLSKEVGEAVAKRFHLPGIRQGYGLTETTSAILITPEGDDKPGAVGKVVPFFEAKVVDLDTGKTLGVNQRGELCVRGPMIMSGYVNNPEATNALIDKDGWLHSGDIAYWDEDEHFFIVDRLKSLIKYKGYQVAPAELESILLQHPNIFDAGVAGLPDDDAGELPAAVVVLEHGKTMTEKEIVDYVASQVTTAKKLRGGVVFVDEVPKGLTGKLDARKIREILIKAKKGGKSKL

This assay concerns the target Luciferin 4-monooxygenase (Photinus pyralis) (UniProt P08659). Put plainly: qHTS profiling assay for firefly luciferase inhibitor/activator using purifed enzyme and Km concentrations of substrates (counterscreen for miR-21 project). Further: nearly all actives have a fitted effect of over 55% in size.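 On activity change, negative = inhibition: plate controls were vehicle for no effect and reference inhibitor for full effect.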 The settings on record: purified FLuc, luminescence inhibition; series mostly up to 57.5 µM; activity change, negative = inhibition: at the top concentration. From the text: MLPCN Grant: 1 R21 NS059478-01 (miR-21 grant) Assay Provider: NCGC NCGC Assay Overview: Firefly (Photinus pyralis) luciferase is one of the most commonly used transcriptional reporters for a number of reasons. It is considered one of the more dynamically responsive reporters -that is, responsive to changes in reporter transcription - as it requires no post-translational modifications and is enzymatically active directly after protein synthesis (Wood, 1998). Additionally, the half-life of the luciferase protein is short relative to other reporter-gene products (Wood, 1995). Whereas reporters with long half-lives potentially allow for increased signal due to accumulation of reporter-gene product, once accumulated in the cell, dynamic changes in reporter-gene expression may be difficult to detect(Fan and Wood, 2007; Almond et al., 2004). It has been shown that wild-type P. pyralis luciferase has a half-life of approximately […] hours in mammalian cells (Thompson et al., 1991). Firefly luciferase reporter-gene assays are also generally considered one of the most sensitive assay types (Wood, 1995; Wood, 1998). Although light produced in a bioluminescence reaction is of lower intensity than that produced during fluorescence emission, this is offset by little to no background light inherent to luminescent assays. Thus the luciferase reporter can be expressed at much lower levels than fluorescent proteins while still providing robust signal. # However, it was initially observed, in 1991, by Thompson et al., that compounds that resemble the substrates of firefly luciferase (FLuc) can act as competitive inhibitors of the enzyme, and that these compounds, upon interaction with luciferase in the cell, can actually stabilize the protein and increase its half-life. Accumulated intracellular FLuc protein can be measured as an increase in luminescence signal, upon addition of detection reagents (which contain high concentrations of FLuc substrates) commonly used in high-throughput screening. In cell-based reporter gene assays that use FLuc as the reporter gene to quantitate the potential influence of a given compound against the target biology, this apparent increase in luminescence can mistakenly be interpreted as identification of a compound that is active against the target of interest. This is the case for the miR-21 FLuc reporter gene assay used to identify inhibitors of the miR-21 pathway (PubChem AID 2289) - compounds of interest will inhibit miR-21 biogenesis/expression or activity, and are identified by causing an increase in luminescence, due to increased FLuc translation. However, FLuc inhibitory compounds that stabilize the FLuc protein will give an identical read-out, making it difficult to distinguish compounds that are active against the target from those active against FLuc. Previous profiling work to determine the prevalence of compounds that affect FLuc enzymatic activity (PubChem AID 411) identified that ~3% of the MLSMR library (then at ~72K) inhibited FLuc. […] Since the MLSMR had grown to ~350K compounds, and since it was expected that a significant percentage of compounds found active in the miR-21 FLuc assay would be FLuc inhibitors, the library was screened for activity against FLuc using a biochemical assay of purified FLuc and KM concentrations of FLuc substrates (D-luciferin and ATP).
NCGC Assay Protocol Summary: Reagents: 50mM Tris acetate, pH 7.5; 10mM Mg acetate; 10uM D-luciferin (Sigma #L9504); 10uM ATP; 0.01% Tween-20; 0.05% BSA; 10nM P. pyralis luciferase (Sigma #L9506) Control compounds used were two known firefly luciferase inhibitors (compounds (2) and (5) in Auld et al., 2010), and DMSO. […]
A general note: In qHTS, concentration-response curves come from the screen itself.
Turning to `COc1ccc(C)cc1NC(=S)N1CCOCC1`, the “activity change, negative = inhibition” value is 5.69%. With `COc1ccc(C2=NS(=O)(=O)N(C)C(C(=O)N(C)Cc3ccccc3)=C2)cc1`, the “activity change, negative = inhibition” value is 2.04%.

For the compound `CCCNC(=O)C1CCN(c2nc3ccc(C)cc3[nH]2)CC1`, the “activity change, negative = inhibition” value was -13.2%. Take `COc1ccc2nc(NC(=O)NC3CCCCC3)sc2c1`: the Potency was 9.53 µM (active). In the case of `CC(OC(=O)c1ccc2ccccc2n1)C(=O)c1ccccc1` (stereo not given), the Potency was 0.953 µM (active). Turning to `COc1cccc(CSc2nc3nc(C)cc(C)n3n2)c1`, the “activity change, negative = inhibition” value is -7.46%.

As to `O=C(Nc1cccc(F)c1)NC1CCCc2ccccc21` (stereo not given), the “activity change, negative = inhibition” value is -1.61%. Consider `COc1ccc(C(C#N)Nc2ccccc2C)cc1` (stereo not given), for which the “activity change, negative = inhibition” value was -19%. Regarding `COc1ccc(C2CC(=O)Nc3c2c(=O)nc2c(C)cccn32)cc1OC` (stereo not given), the “activity change, negative = inhibition” value was -2.04%. Still for that read-out and setting: as for `CCN(CC(=O)NCCc1ccccc1)S(=O)(=O)c1ccc(C)cc1`, the figure is 0.229%; as for `COc1ccccc1CC(NC(C)=O)C(=O)NC1CCN(C(=O)Nc2ccccc2Cl)CC1` (stereo not given), -1.29%; as for `CC(=O)c1cc2c(cc1N)OCO2`, 3.19%. On to `CCCCNC(=O)CSc1nc2cc3c(cc2c(=O)n1CCCCCC(=O)NCc1ccc2c(c1)OCO2)OCO3`, for which the “activity change, negative = inhibition” value is 0.542%.

As for `O=C(COc1ccccc1)NCc1ccc2c(c1)CCN2C(=O)c1ccc(F)cc1`, the “activity change, negative = inhibition” value was -19.4%. As for `CCOC(=O)C1(Cc2ccccc2C)CCCN(S(C)(=O)=O)C1` (stereo not given), the “activity change, negative = inhibition” value was -0.641%.

Take `C/C(=N\NC(=O)c1ccoc1C)c1ccccc1O`: the Potency was 15.1 µM (active). Take `O=C(NCCS(=O)(=O)N1CCN(c2ccc(F)cc2)CC1)c1ccccc1Br`: the “activity change, negative = inhibition” value is -0.513%. In the case of `c1ccc2sc(NN=C3CCCC3)nc2c1`, the Potency was 2.69 µM (active).

Consider `C/C(=N/OC(=O)c1ccc(Br)cc1)c1ccc(C)cc1`, for which the Potency was 6.75 µM (active). Regarding `N=c1oc2ccccc2cc1C(=O)N/N=C/c1ccccc1`, the Potency was 1.35 µM (active). In the case of `COc1ccc(C(=O)NC(C)CCc2ccccc2)c(OC)c1` (stereo not given), the “activity change, negative = inhibition” value was -0.702%.

For `COc1ccccc1N1CC(O)=C(c2nc3ccccc3s2)C1=N`, the “activity change, negative = inhibition” value was -8.44%. For the compound `COc1cccc(NCCC(=O)c2cccc([N+](=O)[O-])c2)c1`, the Potency is 15.1 µM (active). For the compound `COc1ccc(CCNC(=O)c2ccc3c(c2)sc2nc(-c4ccc(C)cc4)cn23)cc1OC`, the “activity change, negative = inhibition” value was -0.481%.

As to `CCCc1nn2c(=O)cc(COC(=O)c3ccc(NC(=O)COc4ccc(F)cc4)cc3)nc2s1`, the “activity change, negative = inhibition” value is -4.99%. On to `COc1ccccc1Cc1nc2ccccc2nc1SCC(=O)N1CCCc2ccccc21`, for which the “activity change, negative = inhibition” value was 1.12%.

As for `COc1ccccc1CNC(=O)C1CCN(C(=O)[C@@H]2Cc3ccccc3CN2)CC1`, the “activity change, negative = inhibition” value was -0.16%. Regarding `O=C(Nc1cccc(S(=O)(=O)Nc2ccc(Cl)cc2)c1)c1ccc2c(c1)OCCO2`, the Potency was 16.9 µM (active). For the compound `Cc1ccc(NC(=O)CSc2nc3ccccc3c3nc(CCn4cncc4C)nn23)cc1F`, the “activity change, negative = inhibition” value is 3.74%. Consider `Cc1ccc(N2C(=O)CC(NCc3ccc4c(c3)OCO4)C2=O)cc1Cl` (stereo not given), for which the “activity change, negative = inhibition” value was -13.1%.

For `CSc1nc(=O)c2c(n1C)NC(=O)CC2c1ccccc1OC(C)C` (stereo not given), the “activity change, negative = inhibition” value is -0.768%. Consider `COc1ccc(CCC(=O)N2CCN(S(=O)(=O)c3ccc(OC)cc3)CC2)cc1`, for which the “activity change, negative = inhibition” value was 0.133%.

As to `Nc1ccccc1Sc1cc(Cl)nnc1Cl`, the “activity change, negative = inhibition” value was 4.42%. For `Cc1ccccc1CNC(=O)c1ccc(NC(=O)N2CCCCc3ccccc32)cc1`, the “activity change, negative = inhibition” value was -4.31%. Consider `Cc1[nH]n(-c2ccccc2)c(=O)c1/C=N/NC(=O)c1ccoc1C`, for which the Potency was 21.3 µM (active). For the compound `Cc1ccc(Cl)cc1NC(=O)Cc1ccc(-n2c(C)nc3cccnc32)cc1`, the “activity change, negative = inhibition” value was -0.863%. As to `CCc1ccc(-c2nnn(Cc3nn[nH]n3)n2)cc1`, the Potency was 26.9 µM (active). For the compound `Cc1cccc(OCC(=O)N(Cc2ccc(C(C)C)cc2)Cc2ccco2)c1C`, the “activity change, negative = inhibition” value is 0.0838%. For the compound `COCCNC(=O)c1ccc2c(c1)N=C(C)c1cc(C)ccc1S2`, the “activity change, negative = inhibition” value was -5.31%. For the compound `O=C(NCc1ccc(F)cc1)c1ccc2nc(N3CCCCC3)sc2c1`, the “activity change, negative = inhibition” value was -9.13%. On the same count and under the same terms, with `Cc1cccc(C)c1NC(=O)CNC(=O)c1ccc2c(c1)OCCO2` the figure was -2.86%; with `CCCc1nc2ccccc2c(=O)n1/N=C/c1ccc(O)c(O)c1`, 1.87%.

Regarding `Cc1csc2nc(COC(=O)c3ccc(NC(=O)COc4ccccc4F)cc3)cc(=O)n12`, the “activity change, negative = inhibition” value is 1.55%. On to `COc1ccc(-c2nc3nc(C)cc(C)n3c2Nc2c(C)cccc2C)cc1`, for which the “activity change, negative = inhibition” value is 4.68%. For the compound `OCCN1CCN(C(=S)c2ccc(-c3ccccc3)cc2)CC1`, the “activity change, negative = inhibition” value was -14.4%. For `Cn1c(CNC(=O)C(C)(C)C)nc2ccccc21`, the “activity change, negative = inhibition” value was -0.0419%. For the compound `CCCNC(=O)C1CCC(Cn2c(=O)c3sccc3n(Cc3ccccc3F)c2=O)CC1` (stereo not given), the “activity change, negative = inhibition” value was -0.991%. Turning to `COc1ccc(S(=O)(=O)NCCSc2nnnn2-c2ccccc2)cc1`, the “activity change, negative = inhibition” value was 7.96%. On to `CCOc1ccc(N(CC)S(=O)(=O)N2CCCC(C(=O)NCc3ccc(Cl)cc3)C2)cc1` (stereo not given), for which the “activity change, negative = inhibition” value is -15.9%. On to `Cc1nn(C)cc1/C=N/NC(=O)c1sc2ccccc2c1Cl`, for which the Potency is 26.9 µM (active).

The values above are taken from PubChem BioAssay AID588342 (National Center for Advancing Translational Sciences (NCATS), 2011).
